Bioassay records (PubChem)
ALDH1A1 block: inhibitors of human aldehyde dehydrogenase 1A1. P00352. Purified ALDH1A1, NADH fluorescence, propionaldehyde substrate. Potency, µM (top dose mostly 75.3 µM), for inactives: at the highest dose activity, negative = inhibition, actives largely listed as inhibitors. actives 7.3% (n = 220,000). AID 1030;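 also: potency is read from the fitted curve at half-maximal effect; plate controls were no enzyme wells and a reference inhibitor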
Target sequence (P00352 whole entry, looked up): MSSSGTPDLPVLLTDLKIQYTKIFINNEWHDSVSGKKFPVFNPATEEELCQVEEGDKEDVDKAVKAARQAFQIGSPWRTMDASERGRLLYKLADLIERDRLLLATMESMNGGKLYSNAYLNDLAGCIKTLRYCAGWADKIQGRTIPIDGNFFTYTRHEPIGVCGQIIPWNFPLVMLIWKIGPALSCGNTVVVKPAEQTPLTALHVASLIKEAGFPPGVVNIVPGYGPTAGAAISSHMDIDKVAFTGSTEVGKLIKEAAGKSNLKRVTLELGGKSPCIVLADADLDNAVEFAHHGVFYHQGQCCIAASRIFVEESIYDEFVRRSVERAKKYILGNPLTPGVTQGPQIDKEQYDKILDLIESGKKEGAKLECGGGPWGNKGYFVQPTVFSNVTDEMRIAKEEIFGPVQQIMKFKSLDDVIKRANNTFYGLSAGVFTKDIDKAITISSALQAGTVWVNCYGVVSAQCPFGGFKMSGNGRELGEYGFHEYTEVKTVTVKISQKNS
PNC inhibitor: perinucleolar compartment assembly inhibition. PC3M PTB-GFP, PNC prevalence imaging, 16 h; active compounds read low. activity change (PNC), negative = inhibition, % at 10 µM. actives 3.1% (n = 140,000). AID 2417;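 active = readout at or below -70, meaning at least 70% loss of cells showing the perinucleolar compartment, a nuclear body marking cancer cells; inconclusive = readout between -30 and a set limit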;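 also: plate controls were DMSO wells for no effect and camptothecin positive control wells for full effect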
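PC3M cells stably expressing PTB-GFP, 750–1000 cells/well, treated 16 h at 37 °C with compound (23 nl of library stock), in duplicate. After paraformaldehyde fixation and Hoechst stain, imaged at 20x; PNC prevalence scored by image analysis.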
IMPase cell inh: membrane-permeable compound that blocks inositol monophosphatase; P97697; CHO-M1 cells, IP1 accumulation, HTRF TR-FRET ratio; inhibition (IP1 accumulation), % at 46.1 µM; 120,000 tested, under 10 active; active = well fitted curve in the direction sought with a large enough effect in the signal ratio, not every such curve was filed as active; inconclusive = small, poorly fitted or top-dose-only effect, or a change in a side signal; inactive = no such curve, though single readings can be large or run the other way; the % refers to the signal ratio;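 also: cells stimulated with carbachol in lithium chloride buffer; plate controls were DMSO basal wells for no effect and reference inhibitor wells for full effect; higher means more IMPase inhibition seen as more IP1 and lower FRET ratio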
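Elevated IP1 in lysates lowers TR-FRET signal (665/620 ratio and 620 channel reported). Cells were CHO-M1, given carbachol (50 uM as added) plus 50mM LiCl, pH 7.4, 30 min, 37C; compounds titrated up to 46 uM; AC50 by Hill equation.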
Luc counter: blocks Kinase-Glo luciferase, a counter-screen artifact; Q27757; Kinase-Glo luciferase, ATP luminescence, 8 min; Potency, µM (titrated, usually from 38.3 µM), for inactives: at the highest dose activity change, negative = inhibition, hits mostly inhibitors; actives 0.28% (n = 200,000); active = well fitted inhibition curve with a large enough effect; inconclusive = small, poorly fitted or top-dose-only effect; also: potency is read from the fitted curve at half-maximal effect; nearly all actives have a fitted effect of over 60% in size
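Compounds were added to a substrate mix at pH 7.2 (50 mM imidazole, 10 uM ATP, within the enzyme's linear range), followed by Kinase-Glo detection reagent; luminescence was measured after 8 minutes at ambient temperature.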
HPGD inh: inhibitors of human 15-hydroxyprostaglandin dehydrogenase (HPGD) | Potency, µM, inactives show at the highest dose activity change, negative = inhibition, actives largely listed as inhibitors | purified HPGD, NADH fluorescence kinetic, PGE2 substrate | AID 894 | P15428 | actives 4.3% (n = 150,000); also: potency is read from the fitted curve at half-maximal effect
Target sequence (P15428 whole entry, looked up): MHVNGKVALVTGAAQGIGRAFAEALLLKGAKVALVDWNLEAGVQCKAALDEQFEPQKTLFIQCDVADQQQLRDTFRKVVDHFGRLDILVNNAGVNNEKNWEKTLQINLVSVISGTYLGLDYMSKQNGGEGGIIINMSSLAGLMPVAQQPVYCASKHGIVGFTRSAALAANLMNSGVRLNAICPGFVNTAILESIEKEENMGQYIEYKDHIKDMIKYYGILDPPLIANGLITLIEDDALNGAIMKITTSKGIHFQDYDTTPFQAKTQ
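NADH formation kinetics: reaction with 30 uM PGE2 and 1 mM NAD+ (final), 20 nM enzyme, Tris-HCl pH 8 with Tween 20, after 15 min compound preincubation at room temperature. Fluorescence change, last versus first of five reads.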
LMNA splice mod: modulators of lamin A splicing; HeLa LMNA splicing GFP/RFP minigene ratio, 48 h; actives 0.01% (n = 200,000); Potency, µM (doses to about 46.1 µM), without a hit: at the top dose ratio change, negative = inhibition, usual class: inhibitors; AID 1487; active = well fitted inhibition curve with a large enough effect in the signal ratio, with a control signal flat, not every such curve was filed as active; inconclusive = small, poorly fitted or top-dose-only effect, or effect the other way, or a change in a side signal; the % refers to the signal ratio; also: potency is read from the fitted curve at half-maximal effect
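S3 HeLa stable clones carrying a lamin A-EGFP splicing minigene plus DsRed2 were seeded at 600 cells/well in Opti-MEM with 2% FBS, pin-dosed and incubated 48 h at 37°C. Acumen cytometry (488 nm) gave the GFP/RFP total-intensity ratio.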
The depositor's hits bear a star; ? = inconclusive; . = not tested or not shown; [ ] = dose if it differs, or a comment. This is a sample that favours compounds with a hit; in the whole collection about 10% have one here. Unless noted, calls follow the shape of the dose curve; as a rule, active = well fitted inhibition curve with a large enough effect (not every such curve was filed as active); inconclusive = small, poorly fitted or top-dose-only effect, or another doubt; inactive = no such curve, though single readings can be large or run the other way. Unless noted, % is scaled to controls: 0 for no effect and ±100 for the full control effect.

SMILES	ALDH1A1 block	PNC inhibitor	IMPase cell inh	Luc counter	HPGD inh	LMNA splice mod
COC(=O)CSc1nc2c(c(-c3ccc(O)cc3)c1C#N)CCCC2	?	.	.	-3%	.	7%[46 µM]
Cc1cc(/C=N/O)c(C)n1-c1ccc(Br)cc1	8.9µM*	36	.	-1%	?	?
O=C(Nc1cccc(Cl)c1)N1CCN(Cc2ccccc2)CC1	4%	-96*	?	-3%	-23%	-4%
COc1ccc(-n2ncc(C(=O)NCCCN3CCCCC3)c2C2CCN(C(=O)OC(C)(C)C)CC2)cc1	.	.	.	.	.	-8%[46 µM]
COCCn1c(N)c(C(=O)NS(=O)(=O)c2ccc(C)cc2)c(=O)[nH]c1=O	16µM*	.	.	-1%	.	.
Cc1ccc(-n2nc(C)c3c2OC(N)=C(C#N)C3c2ccncc2)cc1 (stereo not given)	?	49	-3	0%	-7%	-17%
O=C(OC1CCOC1=O)c1ccc(S(=O)(=O)N2CCCCCC2)cc1 (stereo not given)	?	25	5	-2%	16µM*	-2%
Cn1c(=O)c2nc(SCC(=O)Nc3ccc(Cl)c(Cl)c3)n(C)c2n(C)c1=O	.	.	.	.	.	1%[46 µM]
CC(=O)c1c(C)nc(-c2ccc(Cl)cc2Cl)n1O	9%	-100*	-7	2%	-16%	-8%
Cc1cccc(OCCNc2nc3c(c(=O)n(C)c(=O)n3C)n2C)c1	-21%	-97*	2	-2%	-15%	0%
O=C(NCc1ccccc1)c1ccc(Br)o1	0%	-5	.	-1%	13µM*	-7%
COc1ccc(-n2c(Cc3cccn3C)nnc2SCC(=O)Nc2ccccc2C)cc1	?	18	0	-3%	-7%	1%
S=C(NCC1CCCO1)Nc1ccccc1Cl (stereo not given)	0%	-17	.	-7%	13µM*	19%
COc1ccc(C(C[N+](=O)[O-])c2c(-c3ccccc3)cc3ccccn23)c(OC)c1 (stereo not given)	?	?	14	8%	22µM*	-21%
Cc1nnc2c(N3CCN(c4ccccc4F)CC3)nc3ccccc3n12	.	.	.	.	.	-3%[46 µM]
Cc1ccc(-c2nn(CC(=O)NC3CCCCC3)c3c2cnc2ccc(F)cc23)cc1C	.	.	.	.	.	13%[46 µM]
Cc1cc(SCC(=O)O)nc2ccccc12	0%	.	.	0%	.	14%[46 µM]
C[C@]12C=CC(=O)C=C1CCC1C2C(=O)C[C@]2(C)C1CC[C@]2(O)C(=O)CO (stereo not given in full)	-3%	.	.	-6%	-12%	.
COc1ccc(C2C(C(=O)Nc3ccccc3)=C(C)Nc3nc(-c4ccccc4)nn32)cc1OC (stereo not given)	.	.	0	.	.	.
CCOCCCNC(=O)C(=O)Nc1c2c(nn1-c1ccccc1)CSC2	.	.	.	.	.	7%[46 µM]
CCOC(=O)c1c(C)c(C(=O)N2CCCCCC2)c(C)n1C	0%	13	5	-1%	16µM*	-4%
COc1ccc(-n2c(C)nc3cc(C(=O)N4CCOCC4)ccc32)cc1	?	?	10	-3%	2.2µM*	10%
O=C(c1ccc(NC(=S)Nc2ccc(Cl)c(Cl)c2)cc1)N1CCCC1	?	16	-1	1%	11µM*	-14%
O=C(NC(=S)Nc1nc(-c2ccccc2)cs1)c1cncc(Br)c1	1%	79	-1	-1%	-7%	-5%
N[C@@H](Cc1cc(-c2ccc(Cl)cc2Cl)cc(CP(=O)(O)O)c1O)C(=O)O	?	.	1	3%	?	.
SMILES	ALDH1A1 block	PNC inhibitor	IMPase cell inh	Luc counter	HPGD inh	LMNA splice mod
CCOC(=O)c1c(C)nc2sc3c(c2c1-c1ccc(OC)cc1)NC(c1ccccc1)NC3=O (stereo not given)	?	-83*	-1	-1%	121%	14%
CN(CC(=O)Nc1ccc(Cl)cc1)c1ccc(S(=O)(=O)N2CCCCC2)cc1[N+](=O)[O-]	11µM*	5	14	2%	-14%	?
CC1=NNC(=O)/C1=C\c1cn(-c2ccccc2)nc1-c1ccc(F)cc1	?	.	.	0%	.	?
COc1ccc(C(=O)CCN2CCCCCC2)cc1	0.063µM*	10	0	-4%	-16%	?
Cc1ccc(-c2nc3cc(N)ccc3o2)c(C)c1	?	-17	-19	-10%	?	3%
CCCCC(=O)Nc1cccc(-c2nn3c(C)nnc3s2)c1	2%	44	5	1%	16µM*	-13%
COc1ccc(NC(=O)Cn2nnc(-c3ccccc3NS(=O)(=O)c3ccccc3)n2)cc1	5%	0	.	-1%	-16%	?
O=C(C[n+]1cc(-c2ccccc2)n2c1CCC2)N1c2ccccc2Sc2ccccc21	?	-119*	22	2%	1%	?
COC(=O)NNC(=O)c1ccc(C(C)(C)C)cc1	10%	14	.	-3%	-21%	7%
NCC1O[C@@H](O[C@@H]2C(O)[C@H](O[C@H]3OC(CO)C(O)C(N)C3O)[C@@H](N)C[C@H]2N)C(N)C(O)C1O (stereo not given in full)	-3%	.	.	-1%	-12%	.
CCN(CC)c1ccc(/C=C(\C#N)C(=O)NCc2ccco2)cc1	32µM*	-5	7	2%	-14%	-4%
COc1ccccc1C1(CC(=O)N2CCCCC2)CCOC(C(C)C)C1 (stereo not given)	1%	-16	-5	-6%	25µM*	?
COc1ccc(Cl)cc1C(=O)NCc1nnnn1-c1ccccc1	.	.	.	.	.	-4%[46 µM]
O=C(O)c1ccc(Cl)c(S(=O)(=O)Nc2ccccc2)c1	8%	.	.	-2%	-2%	.
O=C(O)CCN1C(=O)/C(=C\c2ccc(-c3nc4ccccc4s3)o2)SC1=S	?	-17	1	17%	16µM*	-3%
Cc1cccc(-n2cnc3cc(C(=O)NCc4ccccc4Cl)ccc32)c1	.	.	.	.	.	8%[46 µM]
CCOc1ccccc1NC(=O)CSc1nnc(-c2ccccn2)n1Cc1ccco1	?	-82*	?	-3%	-16%	2%
Cc1cccc(CCn2c(=O)c3ccccc3n(CC(=O)Nc3ccccc3F)c2=O)c1	.	.	13	.	.	.
Cc1ccc(NS(=O)(=O)c2ccc(Br)s2)cc1S(=O)(=O)N1CCOCC1	11µM*	.	.	1%	.	.
Oc1c(C(Nc2ccccn2)c2cccnc2)cc(Cl)c2cccnc12 (stereo not given)	?	-18	.	-1%	-4%	?
Cc1nc(-n2nc(C)c(Cc3ccccc3Cl)c2C)sc1C(=O)Nc1ccccc1F	.	.	.	.	.	5%[46 µM]
CCCCc1nc2c(c3c1C[C@H](C)OC3)CN(C(=O)c1cccnc1)CC2	6%[13.5 µM]	.	.	-3%[7.66 µM]	-18%	?
N#C/C(=C(/O)CN1CCOCC1)c1nc(-c2ccccc2)cs1	1%	28	6	-2%	-11%	2%
